The values below come from PubChem BioAssay (Tox21).

Assay [1] can be described thus: A CellTox Green Cytotoxicity Assay to monitor cytotoxicity in HepG2 cells - 32 hour (AID 1224883). Note: nearly all actives have a fitted effect of over 50% in size. Note: potency is the fitted concentration of half-maximal effect. The essentials:
(§1)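 HepG2 cells, 600/well, preincubated 5 h with CellTox Green dye, then exposed to Tox21 compounds in DMSO at 37 C for up to 40 h. Dead-cell DNA fluorescence read at the indicated time point.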

Assay [2] is described as follows: A CellTox Green Cytotoxicity Assay to monitor cytotoxicity in HEK293 cells - 8 hour (AID 1224884). Note: nearly all actives have a fitted effect of over 35% in size. Note: potency is the fitted concentration of half-maximal effect. The essentials: (§2)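 HEK293 cells, 600/well, were preincubated 5 hours and then exposed to compounds at 37 C for up to 40 hours. A cell-impermeant cyanine dye staining dead-cell DNA was read by fluorescence at 0, 8, 16, 24, 32 and 40 h time points.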
Assay [3] can be described thus: qHTS RealTime-Glo MT Cell Viability Assay in HepG2 cells - 16 hour (AID 1224885). Note: nearly all actives have a fitted effect of over 50% in size. Note: potency is the fitted concentration of half-maximal effect. The essentials:
(§3)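 Cell number in HepG2 cultures estimated from NanoLuc luminescence generated by metabolic reduction of a prosubstrate by living cells. The homogeneous, nonlytic format allowed repeated reads at 0, 8, 16, 24, 32 and 40 h of compound exposure.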
(In general: Quantitative high-throughput screening tests each substance at several concentrations.)

A short description of assay [4]: qHTS RealTime-Glo MT Cell Viability Assay in HEK293 cells - 24 hour (AID 1224886). Note: nearly all actives have a fitted effect of over 50% in size. Note: potency is the fitted concentration of half-maximal effect. The essentials:
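Homogeneous bioluminescent viability format in HEK293 cells (600 cells/well). Following 5 h at 37 C/5% CO2, 23 nL compound was pintooled; the signal was measured repeatedly during 40 h incubation.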

A short description of assay [5]: qHTS RealTime-Glo MT Cell Viability Assay in HEK293 cells - 8 hour (AID 1224887). Note: nearly all actives have a fitted effect of over 50% in size. Note: potency is the fitted concentration of half-maximal effect. The essentials: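 600 cells/well were plated with the nonlytic NanoLuc/prosubstrate reagent, pre-incubated 5 h, then given 23 nL of compound in DMSO. Incubation at 37 C for 40 h, with luminescence from viable-cell-reduced substrate read repeatedly from 0 h.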
The nature of assay [6]: A CellTox Green Cytotoxicity Assay to monitor cytotoxicity in HEK293 cells - 16 hour (AID 1224888). Note: nearly all actives have a fitted effect of over 35% in size. Note: potency is the fitted concentration of half-maximal effect. The essentials:
as §2

Assay [7] can be described thus: qHTS RealTime-Glo MT Cell Viability Assay in HepG2 cells - 0 hour (AID 1224889). Note: nearly all actives have a fitted effect of over 50% in size. The essentials: as §3
The nature of assay [8]: A CellTox Green Cytotoxicity Assay to monitor cytotoxicity in HepG2 cells - 8 hour (AID 1224890). Note: nearly all actives have a fitted effect of over 45% in size. Note: potency is the fitted concentration of half-maximal effect. An outline of the steps:
as §1

The nature of assay [9]: qHTS assay to identify small molecule antagonists of the estrogen receptor alpha (ER-alpha) signaling pathway using the BG1 cell line in the presence of 0.1 nM 17-beta-estradiol - cell viability counter screen (AID 1259241). Note: nearly all actives have a fitted effect of over 40% in size. Note: potency is the fitted concentration of half-maximal effect. An outline of the steps: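 Measures cytotoxicity alongside the ER-alpha antagonist readout: VM7Luc4E2 cells, charcoal-stripped serum, 0.1 nM 17beta-estradiol final, 22 hr compound incubation at 37C, CellTiter-Fluor fluorescence.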

The nature of assay [10]: qHTS assay to identify small molecule antagonists of the androgen receptor (AR) signaling pathway using the MDA cell line in the presence of 0.5 nM R1881 - cell viability counter screen (AID 1259242). Note: nearly all actives have a fitted effect of over 45% in size. Note: potency is the fitted concentration of half-maximal effect. The essentials: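 MDA-kb2 cells (MMTV-luciferase, AR/GR responsive) were treated with compounds plus 0.5 nM R1881 (final) for 16 hr at 37C, 0% CO2. Viability was then read in the same wells as live-cell protease fluorescence (CellTiter-Fluor, 30 min).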

Results filed as inconclusive are left out. More than one record can exist for a structure, and the calls need not agree. Activity calls are given as the source filed them. Calls come from the whole dose curve; as a rule, active = well fitted curve in the direction sought with a large enough effect in the repeat runs; inconclusive = weak or mixed curves; inactive = no such curve, though single readings can be large; an effect the other way counts as inactive or inconclusive.

Consider `COc1c(C)c2c(c(O)c1C/C=C(\C)CCC(=O)O)C(=O)OC2`, for which the Potency entry in assay [1], in assay [2], in assay [3], in assay [4], in [5] and in assay [6] was “inactive” in each case. Further, the Potency result in assay [7], in [8], in assay [9] and in assay [10] was “inactive” throughout.
For `O=C(Nc1ccc(Oc2ccc(Cl)cc2)c(Cl)c1)c1cc(I)cc(I)c1O`, the Potency result in assay [1], in assay [2], in assay [3], in assay [4], in assay [5] and in [6] was “inactive” throughout. In addition, the Potency result in assay [7], in assay [8] and in assay [10] was “inactive” throughout.
Consider `O=[N+]([O-])c1ccccc1Nc1ccccc1`, for which the Potency result in [1], in [2], in [3], in [4], in assay [5] and in [6] was “inactive” throughout. In addition, the Potency result in assay [7], in [8], in assay [9] and in [10] was “inactive” each time.
Take `CCc1oc2ccccc2c1C(=O)c1cc(Br)c(O)c(Br)c1`: the Potency result in assay [1], in assay [2], in assay [3], in assay [4], in assay [5] and in assay [6] was “inactive” in each case. Moreover, the Potency entry in assay [7], in assay [8] and in assay [9] was “inactive” throughout.
Consider `O=C(O)c1ccc(Cl)c(Cl)c1`, for which the Potency entry in assay [1], in assay [2], in assay [3], in [4], in assay [5] and in assay [6] was “inactive” in each case. Further, the Potency entry in assay [7], in assay [8], in assay [9] and in assay [10] was “inactive” each time.
For the compound `Cc1onc(-c2ccccc2Cl)c1C(=O)N[C@@H]1C(=O)N2[C@@H]1SC(C)(C)[C@@H]2C(=O)O`, the Potency entry in assay [1], in assay [2], in assay [3], in assay [4], in assay [5] and in [6] was “inactive” in each case. The Potency entry in [7], in [8], in [9] and in assay [10] was “inactive” in each case.
As to `CCN(CC)CCNC(=O)c1c(C)[nH]c(/C=C2\C(=O)Nc3ccc(F)cc32)c1C`, the Potency in assay [1] was 10.7 µM (active); in [2], 23.9 µM (active); in assay [3], 21.3 µM (active); in assay [4], 9.52 µM (active); in [5], 21.3 µM (active); in assay [6] it was 23.9 µM (active). For the same compound, the Potency in assay [8] is 19 µM (active). The Potency entry in assay [7] was “inactive”.
In the case of `C=CC(=O)OCCn1c(=O)n(CCOC(=O)C=C)c(=O)n(CCOC(=O)C=C)c1=O`, the Potency in assay [1] is 43.6 µM (active); in [3], 15.5 µM (active); in assay [4], 11 µM (active); in assay [9], 48.6 µM (active). Also, the Potency entry in [2], in [5], in assay [6], in assay [7] and in assay [8] was “inactive” each time.
For the compound `C/C=C(\C)C(=O)OCc1ccccc1`, the Potency result in assay [1], in assay [2], in assay [3], in [4], in assay [5] and in assay [6] was “inactive” each time. The Potency result in assay [7], in assay [8], in [9] and in assay [10] was “inactive” throughout.
For `Cc1cc(O)c(C(C)(C)C)cc1C(C)(C)C`, the Potency was 24.5 µM (active) in [1]; 19.5 µM (active) in assay [2]; 43.6 µM (active) in assay [3]; 19.5 µM (active) in [4]; 13.8 µM (active) in assay [5]; 34.7 µM (active) in assay [6]. Also, in assay [8], the Potency was 24.5 µM (active). Further, the Potency entry in assay [7] and in assay [9] was “inactive” each time.
For the compound `Cc1cc(O)c(C(C)(C)C)cc1Sc1cc(C(C)(C)C)c(O)cc1C`, the Potency in assay [1] is 61.5 µM (active); in assay [3], 48.9 µM (active); in assay [4], 21.8 µM (active); in assay [5] it was 24.5 µM (active); in assay [10], 43.2 µM (active). Moreover, the Potency entry in [2], in assay [6], in assay [7] and in assay [8] was “inactive” in each case.
Take `Oc1cc2ccccc2c2ccccc12`: the Potency in assay [1] was 11 µM (active); in [3], 11 µM (active); in assay [4], 9.77 µM (active); in assay [5] it was 3.47 µM (active); in assay [9], 21.7 µM (active). Further, the Potency entry in [2], in [6], in assay [7] and in assay [8] was “inactive” throughout.
Take `CC[C@H](c1ccc(O)cc1)[C@@H](CC)c1ccc(O)cc1`: the Potency was 43.6 µM (active) in assay [1]; 24.5 µM (active) in assay [4]; 54.9 µM (active) and inactive in [8]. The Potency result in [2], in [3], in assay [5], in assay [6], in assay [7] and in assay [9] was “inactive” in each case.
Regarding `CCCCCCCCCCn1cc[n+](CCCCCCCCCC)c1C`, the Potency is 17.4 µM (active) in assay [1]; 19.5 µM (active) in assay [2]; 21.9 µM (active) in [3]; 2.19 µM (active) in assay [4]; 21.9 µM (active) in assay [5]; 19.5 µM (active) in assay [6]. Further, the figures for the Potency in assay [8], in assay [9] and in [10] were 39 µM (active), 68.7 µM (active) and 30.7 µM (active), respectively. The Potency entry in assay [7] was “inactive”.
As to `CC[C@H]1O[C@]2(CC[C@@H]1C)C[C@@H]1C[C@@H](C/C=C(\C)C[C@@H](C)/C=C/C=C3\CO[C@@H]4[C@H](O)C(C)=C[C@@H](C(=O)O1)[C@]34O)O2`, the Potency in [1] is 27.3 µM (active); in [3], 43.3 µM (active); in [4] it was 34.4 µM (active); in assay [5], 43.3 µM (active); in assay [6], 48.5 µM (active); in assay [8], 48.5 µM (active). Further, the Potency entry in assay [2], in assay [7] and in [9] was “inactive” each time.
Regarding `CCCCCCCCCCCCCC[P+](CCCC)(CCCC)CCCC` (tested in a mixture with another compound), the Potency in [1] is 15.6 µM (active); in assay [2] it was 19.6 µM (active); in assay [3], 19.6 µM (active); in assay [4], 1.96 µM (active); in assay [5], 15.6 µM (active); in assay [6], 17.5 µM (active). Besides, the Potency in assay [8] was 22 µM (active). In addition, the Potency entry in [7] and in assay [9] was “inactive” throughout.
For `Nc1cc(C(F)(F)F)ccc1S`, the Potency entry in assay [1], in assay [2], in assay [3], in assay [4], in assay [5] and in [6] was “inactive” throughout. In addition, the Potency entry in assay [7], in assay [8], in [9] and in assay [10] was “inactive” each time.
In the case of `O=c1c(-c2ccccc2)c1-c1ccccc1`, the Potency in assay [1] was 9.52 µM (active); in [3] it was 19 µM (active); in assay [4] it was 13.4 µM (active); in [5], 16.9 µM (active). The Potency entry in assay [2], in assay [6], in assay [7], in assay [8], in assay [9] and in [10] was “inactive” each time.
`C[n+]1ccn(Cc2ccccc2)c1`: the Potency entry in assay [1], in assay [2], in assay [3], in assay [4], in [5] and in assay [6] was “inactive” throughout. The Potency entry in assay [7], in assay [8], in [9] and in assay [10] was “inactive” in each case.
